Assay results: PubChem BioAssay (NCATS)
Records with an inconclusive call do not appear. The source made the active and inactive calls. Calls come from the whole dose curve; as a rule, active = well fitted curve in the direction sought with a large enough effect; inconclusive = small, poorly fitted or top-dose-only effect, or another doubt; inactive = no such curve, though single readings can be large; an effect the other way counts as inactive or inconclusive.

What was measured:
[1] = BET inhibitor-based combinations targeting novel dependencies in MECOM-rearranged (r) AML: OCI-AML3 cell line (AID 2202232); conditions: CellTiter-Glo luminescence, 48 h; Potency: OCI-AML3 viability; series mostly up to 46 µM; note: nearly all actives have a fitted effect of over 35% in size; note: potency is the fitted concentration of half-maximal effect
How it was run: (§1)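 Each compound was tested at eleven concentrations on cells seeded at 500/well. After two days' incubation, ATP-based luminescence reported viability; responses relative to DMSO and blank wells yielded AUC and cell-line-centred Z-AUC.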

[2] = BET inhibitor-based combinations targeting novel dependencies in MECOM-rearranged (r) AML: MV-4-11 cell line (AID 2202233); conditions: MV-4-11 AML viability, CellTiter-Glo luminescence, 48 h; series mostly up to 46 µM; note: nearly all actives have a fitted effect of over 45% in size; note: potency is the fitted concentration of half-maximal effect
How it was run: (§2)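 First, 500 cells per well were seeded; next, drugs were pinned as 11-point doses; then plates sat 48 hr in the incubator; finally CellTiter-Glo was added and luminescence read, with AUC and Z-AUC computed.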

[3] = BET inhibitor-based combinations targeting novel dependencies in MECOM-rearranged (r) AML: HNT-34 cell line (AID 2202234); conditions: HNT-34 AML viability, CellTiter-Glo luminescence, 48 h; series mostly up to 46 µM; note: nearly all actives have a fitted effect of over 35% in size; note: potency is the fitted concentration of half-maximal effect
How it was run: as §2

[4] = BET inhibitor-based combinations targeting novel dependencies in MECOM-rearranged (r) AML: UCSD-AML1 cell line (AID 2202235); conditions: UCSD-AML1 AML cells viability, CellTiter-Glo, 48 h; series mostly up to 46 µM; note: nearly all actives have a fitted effect of over 40% in size; note: potency is the fitted concentration of half-maximal effect
How it was run: as §2

[5] = BET inhibitor-based combinations targeting novel dependencies in MECOM-rearranged (r) AML: AML-191 cell line (AID 2202236; note: nearly all actives have a fitted effect of over 35% in size; note: potency is the fitted concentration of half-maximal effect); conditions: AML-191 viability, CellTiter-Glo luminescence, 48 h; series mostly up to 46 µM
How it was run: as §1

[6] = BET inhibitor-based combinations targeting novel dependencies in MECOM-rearranged (r) AML: AML-194 cell line (AID 2202237; note: nearly all actives have a fitted effect of over 40% in size; note: potency is the fitted concentration of half-maximal effect); conditions: AML-194 (MECOM-r AML) viability, CellTiter-Glo, 48 h; series mostly up to 46 µM
How it was run: as §1

[7] = molecular target: Retinaldehyde dehydrogenase 3 (Homo sapiens) (UniProt P47895); experiment: qHTS for Inhibitors of the Aldehyde Dehydrogenase Family (ALDH1A3) Primary screen (AID 2061315); conditions: ALDH inhibition qHTS; series mostly up to 56 µM;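 note: plate controls were DMSO vehicle for no effect and reference inhibitor for full effect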
[8] = molecular target: Retinaldehyde dehydrogenase 3 (Homo sapiens) (UniProt P47895); experiment: qHTS for Inhibitors of the Aldehyde Dehydrogenase Family (ALDH1A3) Validation screen (AID 2061312); conditions: ALDH1A3 enzyme inhibition qHTS validation, fluorescence; series mostly up to 84.7 µM; note: % is set by controls: 0 for no effect and ±100 for the full control effect; nearly all actives have a fitted effect of over 45% in size
[9] = BET inhibitor-based combinations targeting novel dependencies in MECOM-rearranged (r) AML: SET-2 cell line (AID 2202231); conditions: SET-2 AML cells viability, CellTiter-Glo luminescence, 48 h; viability: stronger effect = lower value, concentration not given here; note: nearly all actives have a fitted effect of over 35% in size; note: potency is the fitted concentration of half-maximal effect;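 for viability: plate controls were DMSO treated cells for no effect and wells without cells for full effect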
How it was run: as §1

O=C(Nc1nnc(-c2ccco2)o1)c1cc(-c2ccccc2)nc2ccccc12
active: Potency [1] 14.8 µM | Potency [2] 20.9 µM | Potency [3] 10.5 µM | Potency [4] 8.33 µM | Potency [5] 11.8 µM | Potency [6] 13.2 µM

C=C1C(=O)OC(CCCCCCCC)C1C(=O)O (stereo unspecified)
inactive: Potency [2] | Potency [3] | Potency [4] | Potency [5] | Potency [6]

C[C@@H]1C[C@@H]2O[C@H]2/C=C\C=C\C(=O)Cc2c(Cl)c(O)cc(O)c2C(=O)O1
inactive: Potency [7]

CC(C)C(CO)Nc1nc(Nc2ccc(C(=O)O)c(Cl)c2)c2ncn(C(C)C)c2n1 (stereo unspecified)
inactive: Potency [8] | Potency [7]

CCCn1c(=O)c2[nH]c(C34CC5CC3C[C@@H](C5)C4)nc2n(CCC)c1=O
inactive: viability [9] 109% | Potency [4] | Potency [6]
active: Potency [2] 20.9 µM | Potency [5] 16.6 µM

O=C1NC(=O)C(c2c[nH]c3ccccc23)=C1c1c[nH]c2ccccc12
active: Potency [2] 2.63 µM

CO[C@@H]1[C@H](N(C)C(=O)c2ccccc2)C[C@H]2O[C@]1(C)n1c3ccccc3c3c4c(c5c6ccccc6n2c5c31)C(=O)NC4
active: Potency [1] 3.32 µM | Potency [2] 0.0934 µM

C[C@H](NC(=O)Cc1cc(F)cc(F)c1)C(=O)N[C@H](C(=O)OC(C)(C)C)c1ccccc1
inactive: viability [9] 118% | Potency [1] | Potency [2] | Potency [3] | Potency [4] | Potency [5] | Potency [6]

C[C@H](Nc1ncnc2nc[nH]c12)c1cc2cccc(Cl)c2c(=O)n1-c1ccccc1
active: Potency [9] 18.6 µM | Potency [1] 0.934 µM | Potency [4] 1.32 µM
inactive: Potency [7]

COc1ncnc(NS(=O)(=O)c2ccc(N)cc2)c1OC
inactive: viability [9] 116% | Potency [1] | Potency [2] | Potency [3] | Potency [4] | Potency [5] | Potency [6]

CC[C@H](C=C[C@@H](C)[C@H]1CC[C@H]2[C@@H]3CC=C4C[C@@H](O)CC[C@]4(C)[C@@H]3CC[C@]12C)C(C)C
inactive: viability [9] 107% | Potency [2] | Potency [3] | Potency [4] | Potency [5] | Potency [6]
